Source: PubChem BioAssay

test: small molecules captured by biotinylated probe aFGF2 – biochemical, small-molecule microarray, fluorescence 635/667, stem cell growth factor project, primary screen (AID 1067); conditions: higher = more signal;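 further: measures binding of biotinylated aFGF2 protein to printed compounds on slides; z-score merges feature fluorescence and signal-to-noise across triplicate slides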

Row | Structure (SMILES) | composite z-score
1 | CCCC[C@H]1OB(O)C[C@H]2C1=C(C)C[C@H]1C(=O)N(Cc3ccccc3)C(=O)[C@H]12 | 0.0171
2 | CC1CC/C=C\[C@H]2OC34C=CCN(Cc5ccccc5)C(=O)[C@H]3N(CCCCCO)C(=O)[C@@H]4C2C(=O)O1 (stereo not given in full) | -0.149
3 | CN(C)CCCNC(=O)[C@@]1(Cc2ccccc2I)c2ccccc2C(=O)N(Cc2ccccc2C(F)(F)F)[C@H]1c1ccc(CO)cc1 | -0.22
4 | COc1ccc([Si](C)(C)[C@@H]2[C@@H](CC(=O)N3CCC[C@H]3CO)O[C@]3(C(=O)N(C)c4c(Br)cc(C)cc43)[C@H]2C)cc1 | -0.105
5 | COCC1=C2[C@@H](CCc3ccccc3)OB(O)C[C@@H]2[C@@H]2C(=O)N(Cc3ccccc3)C(=O)[C@@H]2C1 | -0.0419
6 | COCCOC(=O)N1C(=O)[C@@]2(c3ccccc31)[C@H](C(=O)NC[C@H](O)c1ccccc1)[C@H]1C(=O)O[C@H](c3ccccc3)[C@H](c3ccccc3)N1[C@@H]2c1ccc(OCCO)cc1 | -0.113
7 | C=CC[C@@H](OC(=O)Nc1ccc(OC)cc1)c1ccc(O)c2ccccc12 | -0.0364
8 | COCCOC(=O)N1C(=O)[C@@]2(c3cc(C#CCCO)ccc31)[C@H](c1ccccc1OCCO)N1[C@H](c3ccccc3)[C@H](c3ccccc3)OC(=O)[C@H]1[C@@H]2C(=O)N1CCN(c2ncccn2)CC1 | 0.0763
9 | CCC[C@@H]1C=C(C(=O)O)[C@H](c2ccc(C)cc2)N1S(=O)(=O)c1ccc(C)cc1 | 0.0485
10 | COc1ccc(C(O)C2C=CC3C(=O)N(c4ccccc4)C(=O)C3N2Nc2ccc([N+](=O)[O-])cc2)cc1OCc1ccccc1 (stereo not given) | 0.649
